MRP-1 activ – activates MRP-1 | viability increase, % at 10 µM | actives 0.61% (n = 140,000) | H69AR cells + doxorubicin, viability rescue, CellTiter-Glo | AID 799;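 active means viability gain under doxorubicin at or above a set limit, the compound median plus 3 SD, cut at about 4.7% in these data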;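 further: MRP-1 overexpressing cells given doxorubicin 25 µM after compound pretreatment; 18-22 h compound pretreatment then 72 h with doxorubicin before readout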
CYP2C19 activ – increases human CYP2C19 enzyme activity | AID 1025 | P33261 | recombinant CYP2C19, luciferin-H EGE luminescence; hits give high values; 0 = fully inhibited enzyme, 1 = untreated enzyme | 96,000 tested, under 10 active | activation factor at 5 µM;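 active means activation factor of at least 2 at 5 µM in the primary screen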
Target sequence (P33261 whole entry, looked up): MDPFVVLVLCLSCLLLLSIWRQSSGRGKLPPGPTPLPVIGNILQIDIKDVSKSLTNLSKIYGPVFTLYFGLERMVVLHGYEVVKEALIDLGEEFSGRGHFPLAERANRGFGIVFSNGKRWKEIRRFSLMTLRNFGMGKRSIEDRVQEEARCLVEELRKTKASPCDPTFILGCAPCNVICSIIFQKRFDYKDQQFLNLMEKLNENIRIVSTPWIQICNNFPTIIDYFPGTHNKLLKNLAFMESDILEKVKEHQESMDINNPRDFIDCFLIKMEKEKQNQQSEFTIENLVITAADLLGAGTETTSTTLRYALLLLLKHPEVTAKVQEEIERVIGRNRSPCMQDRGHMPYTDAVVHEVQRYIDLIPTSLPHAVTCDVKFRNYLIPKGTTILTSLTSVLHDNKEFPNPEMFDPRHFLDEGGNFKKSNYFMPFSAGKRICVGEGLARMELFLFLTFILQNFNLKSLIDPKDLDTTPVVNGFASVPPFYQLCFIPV
CYP2C19 inhib – inhibitors of human CYP2C19 | actives 21% (n = 96,000) | P33261 | inhibition, % at 5 µM | CYP2C19 Supersomes, luciferin-H EGE luminescence, 30 min;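 active means CYP2C19 inhibition above a set limit at 5 µM in the primary screen, cut at about 50% in these data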
CYP2C9 inh – human CYP2C9 inhibition; P11712; actives 20% (n = 96,000); CYP2C9 Supersomes, luciferin-H conversion, luminescence; inhibition, % at 5 µM;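 active means blocking of liver enzyme CYP2C9 beyond about 50% at 5 µM, limit read from the data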
CYP2C9 act – activators of human CYP2C9. actives 1.4% (n = 96,000). P11712. AID 1024. recombinant CYP2C9, luciferin-H conversion, luminescence; hits give high values; factor 1 = untreated enzyme, 0 = blocked. activation factor at 5 µM;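 active means activation factor of 2 or more for CYP2C9 at a 5 µM dose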
MRP reversal – reverses drug resistance mediated by MRP; H69AR cells + 2 uM doxorubicin, CellTiter-Glo, 72 h; differential viability (reversal), % at 10 µM; actives 0.04% (n = 85,000); AID 602;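 active means viability drop by adding the cancer drug above about 55%, with treated viability meeting a 40% cutoff, limit read from the data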;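 further: larger differential means the compound sensitizes cells more to doxorubicin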
Large screens that a line does not name were inactive. An excerpt weighted towards active compounds, which were near 21% of everything screened.

CC1CC(C)CN(S(=O)(=O)c2ccc(F)c(C(=O)Nc3ccc(Cl)cc3F)c2)C1 (configuration not stated)	none
Cc1nc(N2CCN(C(=O)c3ccco3)CC2)c2c3c(sc2n1)CCC3	CYP2C19 inhib 86, CYP2C9 inh 86
COc1ccc(-c2noc(CN(C)S(=O)(=O)c3ccc(Cl)cc3)n2)cc1OC	none
CC(C)CC(=O)NC(=S)Nc1ccc(NC(=O)c2cccs2)cc1	none (no result: MRP reversal)
O=c1c2cnn(-c3ccccc3)c2ncn1Cc1ccccn1	none
CC(C)(C)NC(=O)Cn1c(-c2nonc2N)nc2ccccc21	CYP2C19 inhib 62.5, CYP2C9 inh 76.2
O=C(NCc1ccco1)C1CCN(C(=O)c2cc3sccc3n2Cc2ccc(F)cc2)CC1	CYP2C19 inhib 86, CYP2C9 inh 98
COc1cccc(NC(=O)CCN2CCC(C(N)=O)CC2)c1	none
O=C(N1CCOCC1)N(CCN1CCOCC1)Cc1cccc(Cl)c1	none
COCCN(C(=O)C1CC1)c1nnc(-c2cccc(C)c2)s1	CYP2C19 inhib 72.2, CYP2C9 inh 80.1
c1ccc2cc(CN3CCOCC3)ccc2c1	none
CC(=O)NC1(C(F)(F)F)C(=O)Nc2c1c(=O)[nH]c(=O)n2Cc1ccco1 (configuration not stated)	none
COc1ccc(-n2nc3c(c2NC(=O)C24CC5CC(CC(C5)C2)C4)CS(=O)C3)cc1 (configuration not stated)	CYP2C9 act 2.4
O=S(=O)(NCc1ccncc1)c1ccc(Br)s1	CYP2C19 inhib 98, CYP2C9 inh 51
Cc1cc(NC(=O)CCCC(=O)NCc2cccs2)no1	none
CC(C(=O)OCc1nnc(-c2ccccc2)o1)N1C(=O)c2ccccc2C1=O (configuration not stated)	CYP2C9 inh 55.9
CCOc1cc(C2/C(=C(/O)c3ccc(OC(C)C)cc3)C(=O)C(=O)N2CCCOC)ccc1O (configuration not stated)	none
O=C(NCc1ccc2c(c1)OCO2)c1cccc([N+](=O)[O-])c1	CYP2C19 inhib 89 (no result: MRP reversal)
CCCC1Cc2nc(N3CCCCC3)c(C#N)cc2CO1 (configuration not stated)	CYP2C19 inhib 73, CYP2C9 inh 86
CC(C)(C)NC(=O)NC(=O)COC(=O)COc1ccc2c(c1)CCC2	CYP2C19 inhib 50
CC(C(N)=O)N1C(=O)c2cccc3cccc1c23 (configuration not stated)	CYP2C9 act 3.2
COc1ccc(C2SCCN2C(=S)Nc2cccc(Cl)c2)cc1 (configuration not stated)	none (no result: CYP2C19 activ, CYP2C19 inhib, CYP2C9 inh, CYP2C9 act, MRP reversal)
CCOC(=O)c1ccc(Nc2nc(-c3cccnc3)nc3ccccc23)cc1	CYP2C19 inhib 66.2, CYP2C9 inh 78.7 (no result: MRP reversal)
COc1ccccc1NC(=O)c1c(NC(=O)c2ccco2)sc2c1CCC2	CYP2C9 inh 64.1
C=CCN1C(=O)C(O)(CC(=O)c2c(C)n[nH]c2C)c2cc(Br)ccc21 (configuration not stated)	none
C=CCn1c(SCc2nc3sc4c(c3c(=O)[nH]2)CCCC4)nc2ccccc2c1=O	none (no result: CYP2C19 activ, CYP2C19 inhib, CYP2C9 inh, CYP2C9 act, MRP reversal)
C/C(=N\NC(=O)COc1ccc([N+](=O)[O-])cc1)C(C)(C)C	none (no result: MRP reversal)
COc1ccccc1C(c1nnnn1C(C)(C)C)N1CCN(Cc2ccncc2)CC1 (configuration not stated)	CYP2C19 inhib 79, CYP2C9 inh 89
CCCCN(CC)C(=O)c1ccc(Cl)c(Cl)c1	CYP2C19 inhib 84
COC(=O)C(NC(=O)c1ccccc1)(Nc1cc(C)cc(C)n1)C(F)(F)F (configuration not stated)	none (no result: CYP2C19 activ, CYP2C19 inhib, CYP2C9 inh, CYP2C9 act)
O=C1c2ccccc2NC(c2ccc(F)cc2)N1Cc1ccco1 (configuration not stated)	CYP2C19 inhib 53.0, CYP2C9 inh 67.7
Cc1nc(=O)c(-c2ccccc2)c(C)n1-c1ccccc1C(=O)O	none
COc1cc2c(cc1OC)C(C)N(C(=O)c1cc3c(s1)-c1ccccc1OC3)CC2 (configuration not stated)	none (no result: CYP2C19 activ, CYP2C19 inhib, CYP2C9 inh, CYP2C9 act, MRP reversal)
CCCCn1nc(C(=O)N[C@@H](CCSC)c2nc3ccccc3[nH]2)c2ccccc2c1=O	CYP2C19 inhib 62, CYP2C9 inh 90
Cc1ccc(/C=c2/sc3nnc(-c4ccccc4Cl)n3c2=O)o1	CYP2C19 inhib 65, CYP2C9 inh 68
O=C(CSc1nnc(-c2ccccc2Br)o1)N1CCc2ccccc2C1	none
O=C(C1CCN(Cc2ccc(F)cc2)CC1)N(CCc1ccccc1)Cc1ccccc1	none (no result: CYP2C19 activ, CYP2C19 inhib, CYP2C9 inh, CYP2C9 act, MRP reversal)
CCOC(=O)c1c(C)c(C(=O)N2CCCCCC2)c(C)n1C	none
Cc1c(O)c2cccnc2[nH]c1=O	none (no result: CYP2C19 activ, CYP2C19 inhib, CYP2C9 inh, CYP2C9 act, MRP reversal)
COC(=O)c1ccc(COc2ccccc2/C=N/NS(=O)(=O)c2ccccc2)cc1	none (no result: MRP reversal)
CN(C)c1cccc(C(=O)Nc2cc(C(F)(F)F)ccc2-n2cnc3ccccc32)c1	none (no result: CYP2C19 activ, CYP2C19 inhib, CYP2C9 inh, CYP2C9 act, MRP reversal)

From PubChem BioAssay
